Screens as filed in PubChem.
This excerpt belongs to a sample that is enriched for hits.
SARS PLpro yeast = SARS-CoV PLP inhibition in yeast; S. cerevisiae expressing SARS-CoV PLpro, growth rescue; Potency, µM (highest dose often 32.9 µM), hits mostly activators; 330,000 tested, 0.19% active; also: nearly all actives have a fitted effect of over 55% in size
Tb PYK inh = blocks Trypanosoma brucei pyruvate kinase; TbPYK enzyme, Kinase-Glo Plus ATP luminescence, 45 min; AID 624173; Q57TT1; Potency, µM (highest dose often 76.8 µM), hits mostly inhibitors; 410,000 tested, 0.12% active; active = well fitted curve in the direction sought with a large enough effect; inconclusive = small, poorly fitted or top-dose-only effect, or another doubt; inactive = no such curve, though single readings can be large; an effect the other way counts as inactive or inconclusive; also: nearly all actives have a fitted effect of over 50% in size
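T. brucei PYK with substrate was exposed to pin-transferred compounds across a concentration series, then started with 130 uM ADP (final). After 45 min at room temperature, Kinase-Glo Plus luminescence was read, normalized and curve-fitted.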
Shiga inhibitor = inhibitors of Shiga toxin in Vero cells; Vero cells, Shiga toxin protein synthesis inhibition reporter; inhibition, % at 38.7 µM; 290,000 tested, 9.2% active; AID 2315; in the data active = inhibition mostly above about 28%, no sharp cut-off; inactive = mostly below about 43%
NS1 inh = inhibitors of influenza NS1 protein function; Potency, µM (top dose mostly 46.1 µM); AID 2326; 270,000 tested, 0.4% active; also: actives are rising curves; nearly all actives have a fitted effect of over 50% in size
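In this qHTS, NS1 from influenza A is expressed in budding yeast, where it slows growth. Cells are switched from glucose to 2% galactose medium (pH 6.0, -URA), treated with compound, and growth recovery is read at OD600.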
LmPK inh = blocks Leishmania mexicana pyruvate kinase activity; purified LmPK, Kinase-Glo ATP luminescence, 1 h; Potency, µM (series often up to 57.5 µM), hits mostly inhibitors; 290,000 tested, 0.37% active; active = well fitted curve in the direction sought with a large enough effect; inconclusive = small, poorly fitted or top-dose-only effect, or another doubt; inactive = no such curve, though single readings can be large; an effect the other way counts as inactive or inconclusive
Target sequence (Q27686 whole entry, looked up): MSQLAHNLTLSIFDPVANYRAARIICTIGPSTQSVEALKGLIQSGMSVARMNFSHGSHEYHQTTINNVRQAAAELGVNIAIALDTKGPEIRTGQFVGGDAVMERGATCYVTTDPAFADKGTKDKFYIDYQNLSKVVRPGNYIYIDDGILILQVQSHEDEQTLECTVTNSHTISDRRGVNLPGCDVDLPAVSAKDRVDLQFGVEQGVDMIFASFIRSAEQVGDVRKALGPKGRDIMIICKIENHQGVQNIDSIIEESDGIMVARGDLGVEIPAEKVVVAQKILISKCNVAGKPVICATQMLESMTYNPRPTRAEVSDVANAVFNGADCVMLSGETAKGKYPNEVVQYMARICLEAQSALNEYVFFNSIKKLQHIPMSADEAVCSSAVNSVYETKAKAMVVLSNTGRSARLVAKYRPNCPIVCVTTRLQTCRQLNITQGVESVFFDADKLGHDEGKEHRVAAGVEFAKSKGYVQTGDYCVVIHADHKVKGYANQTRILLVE
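Purified LmPK (0.1 nM) converted ADP (0.1 mM) to ATP with PEP (0.5 mM) in imidazole buffer pH 7.2 with KCl and MgCl2, 1 h at room temperature. ATP was read by Kinase-Glo luminescence; data normalized to uninhibited and no-enzyme controls.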
Cycloheximide cs = affects cycloheximide protein synthesis inhibition readout, counter-screen | AID 2314 | cell reporter, cycloheximide protein synthesis inhibition counterscreen | 300,000 tested, 12% active | max response, %; in the data active = max response mostly above about 13%, no sharp cut-off; inactive = mostly below about 14%; also: read at 38.3 µM for the half of the compounds with a filed dose
Hits are given with their value; n = inactive; u = inconclusive; x = not tested or not shown. Unless noted, calls follow the shape of the full dose curve.

SMILES	SARS PLpro yeast	Tb PYK inh	Shiga inhibitor	NS1 inh	LmPK inh	Cycloheximide cs
CCOc1ccc(-c2cn3c(n2)sc2cc(C(=O)NCCCN(CC)CC)ccc23)cc1	x	n	x	x	x	x
Nc1nc(SCc2ccccc2)ns1	n	n	35	n	n	17
Cc1ccccc1-c1noc(-c2ccc(O)cc2)n1	n	n	65	n	14µM	52
CCCc1ccc2oc(C(=O)N(C)Cc3ccn[nH]3)c(C)c2c1	n	n	65.2	n	n	47.8
CCOC(=O)C(C(=O)OCC)C(c1ccccc1)N1CCN(c2ccccc2)CC1 (configuration not stated)	x	n	x	x	x	x
O=C(O)c1ccccc1SCc1cn2ccccc2n1	n	n	n	u	n	n
CCc1nnc(NC(=O)c2cccc(OC)c2)s1	n	n	65	n	n	42
COc1ccc(C(=O)Nc2ccncc2)c(OC)c1	n	n	n	n	n	n
COc1ccc(-c2ccc(SCC(=O)NC3CCCCC3)nn2)cc1	n	n	n	n	n	n
CC(OC(=O)c1cc(=O)[nH]c2ccccc12)c1ccccc1 (configuration not stated)	n	n	70	n	n	32
CCOC(=O)C1C(c2cccs2)NC(=O)N(C)C1(O)C(F)(F)F (configuration not stated)	n	n	n	n	n	n
CC(=O)Nc1ccc(NC(=O)c2ccc(Cn3cc(Cl)cn3)cc2)cc1	n	n	n	n	n	n
CCN(CC(=O)Nc1c(F)cccc1F)C(=O)c1cc(C)oc1C	n	n	x	x	x	x
CCc1ccc2c(COC(=O)c3n[nH]c4ccccc34)cc(=O)oc2c1	n	n	94	n	n	46
O=C(c1ccc(Cl)cc1)N(Cc1ccco1)C1CCS(=O)(=O)C1 (configuration not stated)	n	n	n	n	n	n
O=C(Nc1nc2cc3c(cc2s1)OCO3)c1cccc(N2C(=O)CCC2=O)c1	n	n	50	n	n	25
CNc1ccc(/C=C/C(=O)c2ccc(C)cc2)cc1[N+](=O)[O-]	n	n	n	n	n	n
N#Cc1nc(-c2ccc(COc3ccc(Cl)cc3)o2)oc1N1CCC(C(N)=O)CC1	x	n	x	x	x	x
Cc1cccc(Oc2ccc3c(c2)Oc2ccccc2NC3=O)c1	x	n	x	x	x	x
COc1cccc(CC(=O)Nc2cc(S(=O)(=O)N3CCOCC3)ccc2OC)c1	n	n	x	x	x	x
S=c1[nH]nc(-c2ccncc2)n1/N=C/C(Cl)=C\c1ccccc1	n	u	61	n	n	24
O=C(CSc1nccn1Cc1ccc(F)cc1)Nc1ccc(F)cc1F	n	n	n	n	n	n
COc1ccc(N2CSC3=C(C#N)C(c4cc(OC)c(OC)cc4OC)CC(=O)N3C2)c(OC)c1 (configuration not stated)	n	8.9µM	n	n	n	n
S=c1[nH]nc(-c2ccccc2)n1Cc1ccccc1	u	u	n	n	10µM	n
O=C(OCC(=O)N1CCN(c2ccccc2)CC1)c1cccs1	n	n	x	x	x	x
SMILES	SARS PLpro yeast	Tb PYK inh	Shiga inhibitor	NS1 inh	LmPK inh	Cycloheximide cs
COc1ccc(OCCOc2cccc(C=C3C(=O)NC(=O)NC3=O)c2)cc1	n	x	33	n	n	33
Cc1cc(C(=O)N/N=C/c2ccc(Cl)c([N+](=O)[O-])c2)c(C)n1-c1ccc(F)cc1	n	n	35	n	n	n
CC(C)OP(=O)(OC(C)C)C(Nc1ccccc1)c1cccc2c1OCO2 (configuration not stated)	n	n	n	n	n	23
Cc1c(C)c2ccc(OCC(=O)N3CCOCC3)c(C)c2oc1=O	n	n	n	x	n	20
O=C1C=C(Nc2ccccc2)c2ccccc2C1=O	n	n	n	n	n	n
CC(OC(=O)c1cccnc1Cl)C(=O)NCc1ccccc1 (configuration not stated)	n	n	x	x	x	x
COc1ccc(/C=N/NC(=O)c2ccc3c(c2)OCO3)cc1	n	n	102	n	n	27
COc1ccc(C(=O)n2c(SC)nc3cc4c(cc32)OCCO4)cc1	n	n	52	n	n	49
CCOc1ccc(-n2c(Cc3cc(=O)[nH]c(=O)[nH]3)nnc2SC(C)C)cc1	n	n	n	u	n	n
CC12C(=O)N(Cc3ccco3)C(=O)C1C1c3ccccc3C2c2ccccc21 (configuration not stated)	n	n	n	n	n	46
CCOc1ccc(S(=O)(=O)N(CC(=O)Nc2cccnc2)c2ccccc2)cc1	x	n	x	x	x	x
O=C(/C=C/c1cc2ccccc2o1)c1ccccc1O	n	n	78	n	n	41
Cc1ccccc1NC(=O)c1cn(-c2ccccc2)nc1-c1ccccc1	n	n	n	n	n	n
O=c1nc2onnc2c(C=NO)[nH]1	x	n	x	x	x	x
O=C(COC(=O)CNC(=O)c1ccccc1)Nc1nnc(-c2ccccc2)o1	n	n	x	x	x	x
CCN(CC)c1ccc(/C=N/NC(=O)c2c(-c3ccccc3)noc2C)cc1	n	n	n	n	n	n
NS(=O)(=O)c1ccc(NC(=O)CSc2ncn[nH]2)cc1	n	n	n	x	n	n
CNCCCCOc1ccc(C(C)(C)C)cc1Cl	n	n	n	n	n	n
Cc1ccc(-c2cn3c(n2)CCCC3)cc1	n	n	n	n	n	n
COc1ccc(C(=O)Oc2ccc(C(C)=O)cc2)c(OC)c1	n	n	n	n	n	30
O=C(O)c1ccc(NCc2ccc(Br)cc2)cc1	n	n	n	n	n	n
Cc1[nH]n(C(N)=S)c(=O)c1N=Nc1cccc([N+](=O)[O-])c1C	n	n	51.2	n	n	56.9
O=C(CCn1cnc2ccccc21)N/N=C/c1ccccc1O	n	n	60	n	n	24
CC(=O)N1C(c2ccccc2)CC(=O)OC1c1ccc2c(c1)OCO2 (configuration not stated)	n	n	n	n	n	n
COc1cc(NC(=O)C2=C(N3CCOCC3)/C(=C/c3ccc(Cl)cc3)CC2)cc(OC)c1OC	n	n	n	n	n	n
SMILES	SARS PLpro yeast	Tb PYK inh	Shiga inhibitor	NS1 inh	LmPK inh	Cycloheximide cs
CCOc1ccc(CCNC(=O)C2CCN(C(=O)c3cc4sccc4n3CC)CC2)cc1OCC	x	n	x	x	x	x
Cc1nc(COc2ccc(C(=O)Nc3ccccc3N3CCOCC3)cc2)cs1	n	n	26.2	n	n	n
COc1ccc(CNC(=S)Nc2cccc(F)c2)cc1	n	n	28	u	n	12
COc1ccc(CN=C(Nc2ccccc2)SC2CC(=O)NC2=O)cc1 (configuration not stated)	n	n	143.4	n	n	44.3
O=C(CSc1nc2ccccc2[nH]1)c1ccccc1F	n	n	91.6	n	n	40.2
NC(=O)C1CCN(C(=O)c2ccc3ccccc3c2)CC1	n	n	33	n	n	17
COc1cc(C)ccc1OCCCON1C(=O)CCC1=O	n	n	19.8	n	n	n
Cc1c(C)n(CCO)c2ncnc(Nc3ccc(F)cc3)c12	n	n	69	n	n	n
Cc1ccc(C(=O)N(Nc2nc3ccccc3s2)C(=O)c2ccc(C)cc2)cc1	n	n	n	n	n	10.5
CCC1CN(C(=O)N2CCC(C(=O)NCc3cccs3)CC2)c2ccccc2O1 (configuration not stated)	x	n	x	x	x	x
